# Test results reported in ChEMBL document CHEMBL1157539, “Thousands of chemical starting points for antimalarial lead identification” (Nature, 2010).
# Experiments:
# Type in all cases: functional
# Plasmodium falciparum [1] = assay: GSK_TCMDC: Inhibition of Plasmodium falciparum 3D7 in whole red blood cells, using parasite LDH activity as an index of growth. Test compounds present at 2uM
# Plasmodium falciparum [2] = assay: GSK_TCMDC: Inhibition of Plasmodium falciparum Dd2 in whole red blood cells, using parasite LDH activity as an index of growth. Test compounds present at 2uM
# HepG2 = assay: GSK_TCMDC: Percent inhibition of human HepG2 cell line. Test compounds present at 10uM.
SMILES,Inhibition (Plasmodium falciparum [1]) [%],Inhibition (Plasmodium falciparum [2]) [%],Inhibition (HepG2) [%]
CCC(C)NS(=O)(=O)c1ccc2nc(Nc3ccc(C)cc3)n([C@H](C)C(C)(C)C)c2c1 (some centres undefined),98,98,2
Cc1cccc(CNc2ncc(C)c(NCCC(=O)Nc3ccccc3)n2)c1.O=C(O)C(F)(F)F,81,10,18
CN(Cc1cccc(F)c1)C1CCCN(c2cc(NC(=O)c3ccccc3)ccn2)C1.O=C(O)C(F)(F)F (centres undefined),93,50,3
FC(F)(F)c1ccc2[nH]ccc(=NN=Cc3ccccc3)c2c1,92,2,7
COc1ccccc1NC(=S)N/N=C/c1ccc(O)cc1O,89,80,35
Cl.O=c1cc(NCCCNCc2ccc(Cl)c(Cl)c2)[nH]c2cc(F)cc(F)c12,100,94,11
CCc1cn2c3c(cc(C(=O)N[C@@H](Cc4cccc(Cl)c4)[C@H](O)CNC4CC4)cc13)N(C)S(=O)(=O)CC2.O=CO,98,98,10
COC(=O)C(NC(=O)c1ccc(-c2ccc(-c3nc4ccccc4[nH]3)s2)cc1)c1ccc(O)cc1 (centres undefined),83,49,99
O=C(/C=C/c1ccc(Cl)c(Cl)c1)NC1CCN(Cc2cccc(O)c2)CC1.O=C(O)C(F)(F)F,94,0,0
CC1(C)N=C(N)N=C(N)C1c1ccc(Cl)c(Cl)c1.Cl (centres undefined),95,0,47
CNC(=O)COc1cc(C)c(C2CCN(CCCCNC(=O)c3ccc(-c4ccc(C(F)(F)F)cc4)cc3)CC2)cc1C,100,72,38
CC(C)(C)CCN1CCC(CNC(=O)c2cc(-c3cccc(Cl)c3)cs2)C1.O=C(O)C(F)(F)F (centres undefined),99,13,50
CC[C@H]1CN(Cc2cccc(O)c2)CC[C@H]1CCCc1ccnc2ccc(O)cc12,100,98,14
NCC1CCCN1Cc1ccc(-c2ccc(-c3nc4cc(C(F)(F)F)ccc4[nH]3)s2)cc1.O=C(O)C(F)(F)F (centres undefined),100,97,31
Cc1c[nH]c2cc(/C=C/C(=O)NC3CCC(CCN4CCc5ccc(C#N)cc5CC4)CC3)ccc12.Cl (centres undefined),95,59,0
O=C(CN1CCN(C(=O)c2ccco2)CC1)Nc1ccc(Br)cc1Cl,88,79,10
COc1cc2nc(N3CCC(CNC(=O)c4cc5ccccc5s4)CC3)nc(N)c2cc1OC,100,100,8

SMILES,Inhibition (Plasmodium falciparum [1]) [%],Inhibition (Plasmodium falciparum [2]) [%],Inhibition (HepG2) [%]
COc1ccc2nccc([C@@H](O)CN3CCC(NCc4ccc5c(n4)NCCC5)CC3)c2c1,100,39,21
COc1cccc(CNC[C@@H](O)[C@H](Cc2ccccc2)NC(=O)c2cc(C(C)C)cc(N3CCCC3=O)c2)c1,95,61,1
CC[C@H](NC(=O)c1c(CN2CCC(N3CCCCC3)CC2)c(-c2ccccc2)nc2cc(O)ccc12)c1ccccc1,94,13,15
O=C(N1CCN(c2cccc(C(F)(F)F)c2)CC1)C(Cl)(Cl)Cl,89,35,0
COc1c(C2CCN(CCCCNC(=O)c3oc(-c4ccc(Cl)cc4)cc3CO)CC2)ccc2c1CCCC2,100,95,80
O=C(Nc1ccc(N2CCCN(Cc3cccc(F)c3)CC2)cc1)c1cccs1.O=C(O)C(F)(F)F,96,96,2
CCOC(=O)C1=C(C)N=c2sc(=Cc3cc(Cl)ccc3O)c(=O)n2C1c1ccc(OC)cc1 (centres undefined),99,65,0
CC(C)c1ccc(NC(=O)NC2CCN(CCCCCNC(=O)/C=C/c3ccc(Cl)c(Cl)c3)CC2)cc1,100,19,0
O=C(O)C(F)(F)F.OCCC1CCN(Cc2ccc(-c3ccc(-c4nc5ccccc5[nH]4)cc3)cc2)CC1,99,98,35
Cc1cccc2nc(-c3ccc(-c4ccc(NC(=O)NCc5cccc(F)c5)cc4)s3)[nH]c12,100,43,70
Cc1cc(N(C)C)nc(Nc2ccc(NC(=O)c3ccc(F)cc3)cc2)n1,100,21,8
COc1ccccc1C1CC(c2ccccc2)=NN1C(=O)c1ccco1 (centres undefined),97,95,12
COCCNC(=O)c1ccc(OC2CCN(CC(C)=Cc3ccccc3)CC2)c(Cl)c1,94,95,18
Cc1ccc([N+](=O)[O-])cc1NC(=O)N(CC(O)c1ccccc1)C1CCCCC1 (centres undefined),100,98,11
N#Cc1ccc(N[C@@H](CC2CCCCC2)C(=O)N[C@@H]2CCCc3ccccc32)c2ccccc12.O=C(O)C(F)(F)F,99,99,12
COc1ccc(NC(=O)[C@H](Cc2ccccc2)Nc2cc(C)nc(NCCc3ccccc3)n2)cc1.O=C(O)C(F)(F)F,98,83,6
